Screening results from PubChem BioAssay.
TTR transcr act – activators of transthyretin transcription; SH-SY5Y TTR promoter Gaussia luciferase, luminescence; 100% = recombinant luciferase protein wells; AID 1117267; 92,000 tested, 1.3% active; activation, % at 16.7 µM;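 active = activation above the mean of all tested compounds plus 3 SD, cut at about 9.5% in these data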;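 also: cells exposed to compounds for one day before reading; 0% = median of all test compound wells on the plate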
TTR inh HuH7 – counter-screen for TTR activators: TTR transcription inhibitors in HuH7 cells | shares compounds with TTR transcr act | HuH7 TTR promoter-Gaussia luciferase reporter, luminescence | inhibition, % at 16.7 µM | 1,100 tested, 4% active;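 active = average inhibition above the solvent-only control wells' mean plus 3 SD, cut at about 15% in these data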;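 also: 0% = cells with DMSO only and 100% = cells with inhibitor control FD; inhibitors lower well luminescence so higher value means more inhibition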
TTR act confirm – confirmation of human transthyretin transcription activators | shares compounds with TTR transcr act | SHSY5Y TTR promoter Gaussia luciferase, luminescence; 100% = purified Lucia enzyme wells, no cells | activation, % at 16.7 µM | 1,100 tested, under 10 active | AID 1117280;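 active = mean activation above a set limit taken from the earlier primary screen, cut at about 11% in these data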;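 also: 0% = DMSO-treated cells and 100% = recombinant Lucia luciferase without cells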
* = called active by the depositor. Only a selection was taken, and hits are over-represented in it overall.

SMILES	TTR transcr act	others
CC(C)c1ccc(C(=O)Nc2cc(Cl)ccc2C(=O)O)cc1	0.6
COc1ccc(/C=C/C(=O)NCc2ccc3c(c2)OCO3)cc1OC	0.5
Cn1cnnc1SCC(=O)Nc1ccc(Oc2ccccc2)cc1	-0.4
CC1CN(CC(=O)c2c(N)n(Cc3ccccc3)c(=O)n(C)c2=O)CC(C)O1 (centres undefined)	-1.6
CC(C)(C)S(=O)N1Cc2ccc(CO)cc2[C@H]1CCO (some centres undefined)	2.8
Cc1ccccc1Sc1ncnc2onc(C)c12	-3.6
O=S(=O)(c1ccc(SCCOc2ccc(Br)cc2)nc1)N1CCCC1	-1.9
O=C(NNc1nc2ccccc2nc1C(F)(F)F)c1ccccc1	10.3*	TTR inh HuH7=-10.4;TTR act confirm=-1.3
CCCC1CCC2(CCCN2CCOC(=O)Nc2ccccc2OC)CC1 (centres undefined)	0.7
CCN1C(=O)[C@H]2[C@H]3CN=C(SCc4ccc(C#N)cc4)N3[C@@](C)(C(=O)OC)[C@H]2C1=O	-1.1
O=C(NC1CCCCN(Cc2ccc(Cl)cc2)C1=O)C(c1ccccc1)c1ccccc1 (centres undefined)	0.1
Cc1ccc(OCC(=O)NC(=S)Nc2ccc(Br)cn2)cc1	19.7*	TTR inh HuH7=-9.6;TTR act confirm=-1.1
O=C1C=CC(=O)N1Cc1ccccn1	-0.5
O=C(NCCCCNC(=O)c1cccs1)c1cccs1	0.7
O=C(CN1C(=O)S/C(=C\c2ccccn2)C1=O)Nc1ccc(F)cc1	-0.7
CC(C)OC(=O)C1=CNCC(C)(C)c2c1[nH]c1cc(F)ccc21	-1.2
Fc1cccc(CNC2CCC23CCC(c2ccccc2)CC3)c1 (centres undefined)	-0.3
CCN(C(=O)[C@@H](C)[C@@H](O)c1ccc(Cl)cc1)c1ccccc1	-1.6
CC(O)(c1ccc(F)c(F)c1)c1nc(-c2cccc(C(=O)O)c2)cs1 (centres undefined)	13.2*	TTR inh HuH7=-35.2;TTR act confirm=-0.8
O=C1c2c(Cl)c(Cl)c(Cl)c(Cl)c2C(=O)N1c1nccs1	6.2
CCOC(=O)c1c(-c2ccc(F)cc2)csc1NC(=O)CCN1CCOCC1	2.2
C=CCN1C(=O)[C@H](CC(=O)NCc2cccc(C(F)(F)F)c2)[C@@]2(C(=O)OCC)CCCC=C12	-0.4
CCCC1CCC2(CC1)CCC2OC(=O)Nc1ccc(F)cc1 (centres undefined)	0.5
O=C(Nc1ccccc1N1CCOCC1)c1ccc2ccccc2c1	-1.1
CC(Oc1cccc2cccnc12)C(=O)N/N=C/c1ccccc1 (centres undefined)	-2.2
SMILES	TTR transcr act	others
CC(/C=C1\SC(=S)N(C(C(=O)O)c2ccccc2)C1=O)=C\c1ccccc1 (centres undefined)	-0.4
CCOc1ccc(/C=C2/C(=N)N3OC(C)=CC3=NC2=O)cc1OC	9.9*	TTR inh HuH7=-9.2;TTR act confirm=-0.2
CCCNC(=O)COCc1cc(-c2ccc3c(c2)OCO3)on1	-0.3
CCOc1ccc(OCC)c(NC(=O)C2CCCN(C(=O)c3ccc(Cl)cc3)C2)c1 (centres undefined)	11.0*	TTR inh HuH7=-15.2;TTR act confirm=-0.1
COc1ccc(NC(=O)CCN2C(=O)NC3(CCCC3)C2=O)cc1Cl	2.1
O=C(CNC1CCCC1)Nc1cc(Cl)ccc1[N+](=O)[O-]	-1.7
CCN1C(=O)[C@H]2[C@@H](c3ccc(OC)cc3)N3C(=O)CN(Cc4ccccc4)C(=O)[C@@]3(Cc3ccccc3)[C@H]2C1=O	5.4
COc1ccc(OCC(=O)Nc2ccc(S(=O)(=O)N3CCCCC3)cc2)cc1	-0.7
O=C(CN1CCOCC1)NCCNS(=O)(=O)c1ccccc1	0.1
COc1ccc(OC)c(CN2C(=O)CSCC2(C)c2nnnn2C2CCCC2)c1 (centres undefined)	5.7
CN(CCc1ccccc1)C(=O)c1cccc(NC(=O)Cc2cccc(NC(=O)C3CCN(C(=O)C4CC4)CC3)c2)c1	0.1
CCCCNC(=O)COCc1cc(-c2ccc3c(c2)OCO3)on1	-1.1
COC(=O)[C@]12C[C@H](CC(=O)NCc3ccc(C)o3)C(=O)N(Cc3ccc(Cl)cc3Cl)C1=C[C@H](COCc1ccccc1)O[C@@H]2C	-0.3
CCOc1ccc(C(NC(C)=O)c2ccc(OC)c(OC)c2)cc1 (centres undefined)	11.2*	TTR inh HuH7=-5.4;TTR act confirm=0.8
Cc1ccc(Nc2n[nH]c(=S)s2)cc1F	3.9
COc1ccc(NC(=O)CSCC(=O)Nc2ccc(S(=O)(=O)N3CCCC3)cc2)cc1	0.0
Cc1ccc(NC(=O)c2ncn(CCCNCc3ccccc3)n2)cc1C	13.2*	TTR inh HuH7=-10.5;TTR act confirm=0.5
CC1(C(=O)NS(=O)(=O)C2CC2)CCN(C(=O)c2cc3ccccc3s2)C1 (centres undefined)	-0.6
CCCCOc1ccc(S(=O)(=O)NC(=O)C2(C)CCN2C(=O)c2cccc(F)c2)cc1 (centres undefined)	0.6
CCOC(=O)NC(CC(=O)O)c1ccc(OCC)cc1 (centres undefined)	1.6
COCCn1cnc2c1c(=O)n(CC(=O)Nc1cc(C)on1)c(=O)n2Cc1ccccc1	15.6*	TTR inh HuH7=-15.3;TTR act confirm=0.1
Nc1ncnc2c1ncn2[C@@H]1O[C@H](CNC(=O)[C@@H]2CCN2)[C@@H](O)[C@H]1O	-0.4
COP(=O)(O)C(COCCC(CC(C)C)NC(=O)OCc1ccccc1[N+](=O)[O-])NC(=O)OCc1ccccc1 (centres undefined)	0.3
CC1(c2ccc(OC(F)F)cc2)NC(=O)N(CC(=O)Nc2ccc3c(c2)OCO3)C1=O (centres undefined)	-2.4
CCCc1cc(=O)c2ccc(OCC(C)=O)cc2o1	0.2
SMILES	TTR transcr act	others
O=C(Nn1cnnc1)c1ccc(Cl)cc1	0.0
COc1ccc(C2(C)NC(=O)N(CC(=O)Nc3ccc4c(c3)OCO4)C2=O)cc1OC (centres undefined)	14.9*	TTR inh HuH7=-12.3;TTR act confirm=0.8
O=S1(=O)c2c(cccc2N2CCC[C@H]2CO)OCCCN1C1CC1	-0.2
Cc1ccc([C@H](C)NC(=O)C2=C(N)N(S(=O)(=O)c3ccc(C)cc3)C(C(=O)c3ccccc3)C2c2ccccc2Cl)cc1 (some centres undefined)	1.4
CCn1cc(Br)c(C(=O)NN)n1	15.6*	TTR inh HuH7=-2.7;TTR act confirm=0.0
Brc1ccc(-c2csc(N3CCC(c4nn[nH]n4)CC3)n2)cc1	2.0
Cc1ccc(NC(=O)CCn2ccc([N+](=O)[O-])n2)nc1	29.5*	TTR inh HuH7=8.1;TTR act confirm=0.6
Cc1cc(C)c2c(N)c(C(=O)Nc3ncc(C)s3)sc2n1	2.9
C[N+]1=C2N[C@@H](c3ccccc3)CC(=O)N2/C(=C\c2ccccc2)[C@@H]1Cc1ccccc1	-1.1
CCOC(=O)C1(Cc2ccc(OC)cc2)CCN(C(=O)C2CCCO2)CC1 (centres undefined)	2.0
CCCCNC(=O)NS(=O)(=O)c1cnccc1Sc1ccc(Cl)cc1	16.2*	TTR inh HuH7=-16.5;TTR act confirm=-0.1
O=C(O)C1(Nc2ccc([N+](=O)[O-])cc2[N+](=O)[O-])CCCC1	-0.9
CCOC(=O)c1[nH]c2ccc(OC)cc2c1NC(=O)CCN1CCSCC1	6.0
O=C(Nc1cccc(Cl)c1)O[C@@H]1CC[C@@]23CCCN2C(=O)CCC[C@H]3C1	-1.6
CCN1C(=O)[C@H]2[C@@H](c3ccc(OC)cc3)N[C@]3(CCCN(Cc4ccccc4)C3=O)[C@H]2C1=O	-0.4
COc1cc(CCC(=O)OCC(=O)Nc2c(C)cc(C)cc2C)cc(OC)c1OC	2.1
